From PubChem BioAssay AID463095 (Sanford-Burnham Center for Chemical Genomics, 2010)
Some of the results follow. Calls of active or inactive are those of the source.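 How the source made its calls: active means proliferation increase above 40% at any of the four tested concentrations; inactive means the rest.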

Assay: inducers of beta-cell proliferation in MIN6, confirmation, MIN6 cells, mouse (AID 463095)
Conditions: ATPlite luminescence, 48 h, cells kept in 0.2% serum, scaled between 0.2% and 10% serum; series mostly up to 50 µM

outcome, inactive:
O=C(Nc1ccc(F)cc1)C1CCCN(S(=O)(=O)c2ccc(-n3cnnn3)cc2)C1 (stereo unspecified)
Cc1cc(NC(=O)c2ccco2)c(=O)n(Cc2c(F)cccc2Cl)c1
COc1ccc(CCC(=O)c2ccc(OC)cc2)cc1
CCn1c(=O)n(CC)c2cc(N3CCCC3)c(NC(=O)c3ccccc3Br)cc21
CN(Cc1ccc(F)cc1Cl)S(=O)(=O)c1cccs1
CCCNC(=O)CCn1nc(-c2ccccc2)c2ccccc2c1=O
COc1ccc(-c2nnn(Cc3nc(N)nc(N4CCCCC4)n3)n2)cc1
COCCNc1nc(-c2ccccc2)nc2c1oc1ccccc12
CC1(C)C2CC=C(/C=N/NC(=O)C3CC3)C1C2 (stereo unspecified)
N#Cc1cccc(CN2CCC(=O)N([C@H](CO)c3ccccc3)CC2)c1
COc1ccccc1N=Cc1c(O)c2ccccc2oc1=O
Cc1cc(NC(=O)CSc2nc3ccccc3n2CC(C)C)no1
Cn1nc(-c2ccccc2)c2cc([N+](=O)[O-])ccc21
CC/C(=N/Nc1ccccc1)c1cnnc(SC)n1
COc1ccc(CCn2c(=N)c(C(=O)NCc3ccco3)cc3c(=O)n4cccc(C)c4nc32)cc1
Cc1ccccc1NC(=S)NNC(=O)c1cccc(Br)c1
CC(=O)c1cnc(-c2ccccc2)s1
CCOC(=O)Nc1sc(C(=O)N(C)C)c(C)c1C(=O)OCC
CC(=O)c1ccc(S(=O)(=O)NCc2nnnn2-c2ccccc2)cc1
OC1CN=C2Sc3ccccc3N2C1 (stereo unspecified)
CCOc1ccccc1NC(=O)Nc1cc(OC)ccc1OC
